{
  "source": "PubChem BioAssay (Tox21)",
  "note": "Several values for one entry are separate records, joined by “and”; a condition that tells them apart may be missing. Equal entries are not always repeated. Unmarked numbers belong to inactive results. Inconclusive results are not listed. Activity calls are given as the source filed them. Unless noted, calls come from the whole dose curve; as a rule, active = well fitted cell-killing curve with a large enough effect in the repeat runs; inconclusive = weak or mixed curves; inactive = flat fitted curve, though single readings scatter. % is set by controls: 0 for no effect and ±100 for the full control effect.",
  "data": [
    {"test": "qHTS assay to identify small molecule agonists of the estrogen related receptor (ERR) signaling pathway from Tox21 library (AID 1224849; calls by dose curve; note: nearly all actives have a fitted effect of over 15% in size)", "conditions": "ERR reporter cell line, ONE-Glo luciferase, 18 h; at 92.4 µM (top of the series)", "summary_of_the_method": "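Quantitative HTS in agonist format: NTP ERR cell line, compounds transferred in DMSO after 6 h plating, 18 h incubation at 37 C, ONE-Glo luminescence endpoint.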", "values": [
      {"smiles": "CN1C(=O)CN=C(c2ccccc2)c2cc(Cl)ccc21", "activity change, positive = activation": "-13.2%"},
      {"smiles": "Nc1ccc(Oc2ccc(N)cc2)cc1", "activity change, positive = activation": "-8.13% and -18.8%"},
      {"smiles": "O=[N+]([O-])c1ccc(Oc2ccc(Cl)cc2Cl)cc1", "activity change, positive = activation": "-5.45% and -4.04%"},
      {"smiles": "CCOC(=O)c1ccccc1C(=O)OCC", "activity change, positive = activation": "2.2% and 2.35%"},
      {"smiles": "CC(C)OC(=O)Nc1ccccc1", "activity change, positive = activation": "8.94% and -18.7%"},
      {"smiles": "Cc1ccc(N)cc1N", "activity change, positive = activation": "49% (active)"},
      {"smiles": "CN(C)CCO", "activity change, positive = activation": "0.0173% and 5.21%"}
    ]},
    {"test": "qHTS RealTime-Glo MT Cell Viability Assay in HepG2 cells - 24 hour (AID 1224867); note: nearly all actives have a fitted effect of over 50% in size", "conditions": "RealTime-Glo luminescence; series mostly up to 76.8 µM", "summary_of_the_method": "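HepG2 suspension premixed with RealTime-Glo reagents is plated at 600 cells per well and left 5 h at 37 C/5% CO2. Compounds in DMSO then go in, and bioluminescence reflecting viable cell number is recorded over 40 h.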", "values": [
      {"smiles": "[N-]=[N+]=[N-]", "outcome": "inactive"},
      {"smiles": "CCc1cccc(C)c1N(C(=O)CCl)C(C)COC", "note": "(configuration not stated)", "outcome": "inactive"},
      {"smiles": "CC(C)C1(C)N=C(c2nc3ccccc3cc2C(=O)O)NC1=O", "note": "(configuration not stated)", "outcome": "inactive"},
      {"smiles": "C#CCN(C)[C@H](C)Cc1ccccc1", "outcome": "inactive"},
      {"smiles": "CN1C(=O)CN=C(c2ccccc2)c2cc(Cl)ccc21", "outcome": "inactive"},
      {"smiles": "CC(Br)C(=O)O", "note": "(configuration not stated)", "outcome": "inactive"},
      {"smiles": "O=C1CCCN1", "outcome": "inactive"},
      {"smiles": "CCC12COCN1COC2", "outcome": "inactive"},
      {"smiles": "CC(C)=C[C@@H]1[C@@H](C(=O)OCc2coc(Cc3ccccc3)c2)C1(C)C", "outcome": "inactive"},
      {"smiles": "Cc1cc(-c2cc(C)c(N)c(C)c2)cc(C)c1N", "outcome": "inactive"},
      {"smiles": "c1ccc(-c2ccccc2)cc1", "outcome": "inactive"},
      {"smiles": "Nc1ccc(Oc2ccc(N)cc2)cc1", "outcome": "inactive"},
      {"smiles": "O=C(NC(=O)c1c(F)cccc1F)Nc1cc(Cl)c(OC(F)(F)C(F)C(F)(F)F)cc1Cl", "note": "(configuration not stated)", "outcome": "inactive"},
      {"smiles": "O=[N+]([O-])c1ccc(Oc2ccc(Cl)cc2Cl)cc1", "outcome": "inactive"},
      {"smiles": "COc1ccc2c3c1O[C@H]1[C@@H](O)C=C[C@H]4[C@@H](C2)N(C)CC[C@@]341", "outcome": "inactive"}
    ]}
  ]
}
